Bioassay records from PubChem.
PINK1 expr mod: A Quantitative High throughput Screen to Identify Chemical Modulators of PINK1 Expression | 410,000 tested, 0.2% active | AID 624263, 2012 | Potency, µM (top dose mostly 76.6 µM), hits mostly activators | PINK1 immunofluorescence, high-content cytometry, 24 h; active = well fitted activation curve with a large enough effect; inconclusive = small, poorly fitted or top-dose-only effect; cell line not stated here; also: nearly all actives have a fitted effect of over 65% in size
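PINK1 protein level read as immunofluorescence by microplate cytometer in a fixed, stained stable cell line after 24 h exposure to five compound concentrations, with CCCP as control.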
KB-V1 cytotox: qHTS assay for MDR1-selective chemotherapeutics: Primary screen using the drug-selected MDR subline cells KB-V1 | Potency, µM (highest dose often 46.1 µM), actives largely listed as cytotoxic | 400,000 tested, 3.4% active | KB-V1 MDR cells viability, CellTiter-Glo, 72 h; also: nearly all actives have a fitted effect of over 60% in size
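KB-V1 MDR subline cells in DMEM (phenol-red free, 10% FBS) exposed to compounds in qHTS concentration series for 72 h at 37 degrees C. Viability read by CellTiter-Glo luminescence; concentration-effect curves fitted after normalization and correction.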
KB-3-1 tox: qHTS assay for MDR1-selective chemotherapeutics: Primary screen using the parental adenocarcinoma cell KB-3-1; KB-3-1 viability, CellTiter-Glo ATP luminescence, 72 h; Potency, µM (top dose mostly 46.1 µM), hits mostly cytotoxic; 400,000 tested, 1.4% active; AID 1347075, 2019; also: nearly all actives have a fitted effect of over 60% in size
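Cytotoxicity in the drug-sensitive parental line KB-3-1 was scored as loss of CellTiter-Glo luminescence following 72 h incubation with compound. Values come from curve fitting of normalized concentration-response data.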
SW480 rerep: A quantitative high throughput screen for small molecules that induce DNA re-replication in SW480 colon adenocarcinoma cells; SW480 DNA re-replication, Hoechst DNA content imaging, 48 h; Potency, µM (top dose mostly 46.1 µM), actives largely listed as activators; 340,000 tested, 1.8% active; also: nearly all actives have a fitted effect of over 55% in size
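Cells (250 per well) received 23 nL compound or DMSO by pin tool and were kept 48 hr at 37 C, 5% CO2. Nuclei were then stained with Hoechst for 40 min and scanned for DNA content.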
MCF10A rerep: A quantitative high throughput screen for small molecules that induce DNA re-replication in MCF 10a normal breast cells; MCF 10A DNA re-replication, Hoechst nuclear intensity, 48 h; Potency, µM (doses to about 46.1 µM), hits mostly activators; 350,000 tested, 2.9% active; AID 624296, 2012; also: nearly all actives have a fitted effect of over 50% in size
Numbers stand for hits; [ ] = remark or other dose. Compounds with a hit are over-represented: about 6.7% of the library has one in this group of screens. Unless noted, calls follow the shape of the dose curve; as a rule, active = well fitted curve in the direction sought with a large enough effect; inconclusive = small, poorly fitted or top-dose-only effect, or another doubt; inactive = no such curve, though single readings can be large; an effect the other way counts as inactive or inconclusive.

For CCOC(=O)c1c(NC(=O)Cn2cnc([N+](=O)[O-])n2)sc2c1CCC(C)C2 (centres undefined) the results were PINK1 expr mod inactive, KB-V1 cytotox inactive, KB-3-1 tox inactive, SW480 rerep inactive and MCF10A rerep inactive.
`CCOC(=O)[C@]12CCC=C1N(Cc1ccc(Cl)cc1Cl)C(=O)[C@H](CC(=O)NCC1CCCCC1)C2` gave PINK1 expr mod inactive, KB-V1 cytotox inconclusive and KB-3-1 tox inactive.
`Cc1cc(C)c2nccc(C)c2c1` gave KB-V1 cytotox inactive and KB-3-1 tox inactive.
Screening O=C1CCC[C@@H]2Cc3nc4ccc(Cl)cc4cc3[C@@H]3CCN1[C@H]23 returned PINK1 expr mod inactive, KB-V1 cytotox inconclusive, KB-3-1 tox inactive, SW480 rerep inactive and MCF10A rerep inactive.
Screening C[C@]12CCC3c4ccc(OC(=O)c5ccccc5)cc4CCC3C1CCC2=O (some centres undefined) returned PINK1 expr mod inactive.
Screening Cc1cccc(-c2nnc(SCC#N)n2-c2cccc(Cl)c2)c1 returned PINK1 expr mod inactive, KB-V1 cytotox inconclusive, KB-3-1 tox inactive, SW480 rerep inactive and MCF10A rerep inactive.
OCCN1CCN(CC(O)COc2ccc(C34CC5CC(CC(C5)C3)C4)cc2)CC1 (centres undefined) was read as PINK1 expr mod inactive, KB-V1 cytotox inactive, KB-3-1 tox inconclusive, SW480 rerep inconclusive and MCF10A rerep 11.6µM.
CCOC(=O)c1c(C)oc2c1c(C(c1ccccc1)N1CCOCC1)c(O)c1ccccc12 (centres undefined) was read as PINK1 expr mod inconclusive, KB-V1 cytotox 18.4µM, KB-3-1 tox inactive, SW480 rerep inconclusive and MCF10A rerep 4.11µM.
Screening COc1cc(-c2nc3c(c(C)nn3-c3ccccc3)c3cc(OC)c(OC)cc23)ccc1O returned PINK1 expr mod inactive, KB-V1 cytotox inconclusive, KB-3-1 tox inconclusive, SW480 rerep inactive and MCF10A rerep 13µM.
`COc1cc(/C=N/Nc2ncnc3sc4c(c23)CCC4)ccc1O` gave PINK1 expr mod inactive, KB-V1 cytotox inactive, KB-3-1 tox inconclusive, SW480 rerep 23.1µM and MCF10A rerep inconclusive.
Screening COc1cc([N+](=O)[O-])ccc1NC(=O)CC1SC(=Nc2ccc(F)cc2)N(CCC2=CCCCC2)C1=O (centres undefined) returned PINK1 expr mod inactive, KB-V1 cytotox inconclusive, KB-3-1 tox 9.2µM, SW480 rerep inactive and MCF10A rerep inconclusive.
CCN1CCCC1CNC(=O)Cn1nc(C)n2nc(-c3ccccc3)cc2c1=O (centres undefined) was read as PINK1 expr mod inactive, KB-V1 cytotox inactive, KB-3-1 tox inactive, SW480 rerep inactive and MCF10A rerep inactive.
Screening CCc1ccc(NC(=O)C(=O)NCCN2CCN(Cc3ccc([N+](=O)[O-])cc3)CC2)cc1 returned PINK1 expr mod inactive, KB-V1 cytotox inactive, KB-3-1 tox inactive, SW480 rerep inactive and MCF10A rerep inconclusive.
Cn1c(C(=O)NCCN2CCOCC2)cc2c(=O)n3ccccc3nc21 was read as PINK1 expr mod inactive, KB-V1 cytotox inactive, KB-3-1 tox inactive, SW480 rerep inconclusive and MCF10A rerep inconclusive.
CC#CC#Cc1cccc(=O)o1 was read as PINK1 expr mod inconclusive, KB-V1 cytotox inconclusive, KB-3-1 tox inactive, SW480 rerep inactive and MCF10A rerep 18µM.
CCCN1CCN(c2ncnc3c2nnn3Cc2ccccc2)CC1 was read as PINK1 expr mod inactive, KB-V1 cytotox 16.4µM, KB-3-1 tox inconclusive, SW480 rerep 20.6µM and MCF10A rerep inconclusive.
Screening N=C1SCC(=O)N1c1ncc(Cc2cccc(Cl)c2)s1 returned PINK1 expr mod inactive, KB-V1 cytotox inconclusive, KB-3-1 tox inactive, SW480 rerep inconclusive and MCF10A rerep 12µM.
NC1=NC(=O)/C(=C/c2ccccc2OS(=O)(=O)c2ccccc2)S1 was read as PINK1 expr mod inconclusive, KB-V1 cytotox inactive, KB-3-1 tox inactive, SW480 rerep inactive and MCF10A rerep inactive.
`CC(C)Oc1ccc(F)cc1-c1cc(C(=O)NCc2cc(C(F)(F)F)cc(C(F)(F)F)c2)[nH]n1` gave PINK1 expr mod 35µM, KB-V1 cytotox inconclusive and KB-3-1 tox inconclusive.
Screening COc1ccc(NC(=O)CSc2ccc3c4c(cccc24)C(=O)c2ccccc2-3)cc1 returned PINK1 expr mod inconclusive, KB-V1 cytotox inconclusive, KB-3-1 tox inconclusive, SW480 rerep 12µM and MCF10A rerep 2.6µM.
O=C(/C=C/c1ccccc1)CC(=O)c1ccccc1O was read as PINK1 expr mod inactive, KB-V1 cytotox inconclusive, KB-3-1 tox inactive, SW480 rerep inconclusive and MCF10A rerep 13µM.
Screening CN(C(=O)COC(=O)c1ccc2c(c1)OCO2)c1c(N)n(Cc2ccccc2)c(=O)[nH]c1=O returned PINK1 expr mod inactive, KB-V1 cytotox inconclusive, KB-3-1 tox inactive, SW480 rerep inactive and MCF10A rerep inactive.
CCCn1c(N)c(C(=O)CSc2ncc(C(F)(F)F)cc2Cl)c(=O)[nH]c1=O was read as PINK1 expr mod inactive, KB-V1 cytotox inconclusive, KB-3-1 tox inactive, SW480 rerep inactive and MCF10A rerep 16µM.
O=C1N=C(N2CCN(c3ccccc3)CC2)SC1Cc1ccccc1 (centres undefined) was read as PINK1 expr mod inactive, KB-V1 cytotox 16.4µM, KB-3-1 tox inactive, SW480 rerep inactive and MCF10A rerep inactive.
Cc1nn(Cc2ccc(Cl)c(Cl)c2)c(C)c1NC(=O)c1cc(-c2ccc3c(c2)OCO3)on1 was read as PINK1 expr mod inactive, KB-V1 cytotox inactive, KB-3-1 tox inconclusive, SW480 rerep 16µM and MCF10A rerep 5.8µM.
CCOC(=O)C1=C(C)NC2=C(C(=O)C(C(=O)OCC)C(c3ccco3)C2)C1c1ccccc1C (centres undefined) was read as PINK1 expr mod inactive, KB-V1 cytotox inactive and KB-3-1 tox inactive.
Fc1ccc(NC(=S)NCCc2ccc(Cl)cc2)cc1 was read as PINK1 expr mod inactive, KB-V1 cytotox inconclusive, KB-3-1 tox inactive, SW480 rerep inconclusive and MCF10A rerep inconclusive.
Screening CCOC(=O)c1ccc(N2CCCCC2)c(NS(=O)(=O)c2ccc(C)cc2)c1 returned PINK1 expr mod inactive, KB-V1 cytotox inconclusive, KB-3-1 tox inconclusive, SW480 rerep inconclusive and MCF10A rerep 21µM.
`CCN(CC)c1ccc(/C=C/c2ccc3ccc(OC)cc3[n+]2CC)cc1` gave PINK1 expr mod inconclusive, KB-V1 cytotox inactive, KB-3-1 tox inconclusive, SW480 rerep inactive and MCF10A rerep inactive.
Screening Cc1ccc(S(=O)(=O)NCCC(=O)N2CCC(C)CC2)cc1 returned PINK1 expr mod inactive, KB-V1 cytotox inactive, KB-3-1 tox inactive, SW480 rerep inactive and MCF10A rerep inactive.
`O=S(=O)(c1ccc(-c2ccon2)s1)N1CCOCC1` gave PINK1 expr mod inactive, KB-V1 cytotox inactive, KB-3-1 tox inactive, SW480 rerep 0.581µM and MCF10A rerep inactive.
